# POLH inh = qHTS for Inhibitors of Polymerase Eta; DNA polymerase eta (Homo sapiens), Q9Y253; recombinant Pol eta, fluorescent DNA replication assay; Potency, µM (series often up to 114 µM), for inactives: top-dose activity change, negative = inhibition, hits mostly inhibitors; 390,000 compounds, 1.2% hits; further: potency means the concentration at half of the fitted maximal effect; on the % scale 0 is the no-effect control and ±100 the full control effect
# Target sequence (Q9Y253 whole entry, looked up): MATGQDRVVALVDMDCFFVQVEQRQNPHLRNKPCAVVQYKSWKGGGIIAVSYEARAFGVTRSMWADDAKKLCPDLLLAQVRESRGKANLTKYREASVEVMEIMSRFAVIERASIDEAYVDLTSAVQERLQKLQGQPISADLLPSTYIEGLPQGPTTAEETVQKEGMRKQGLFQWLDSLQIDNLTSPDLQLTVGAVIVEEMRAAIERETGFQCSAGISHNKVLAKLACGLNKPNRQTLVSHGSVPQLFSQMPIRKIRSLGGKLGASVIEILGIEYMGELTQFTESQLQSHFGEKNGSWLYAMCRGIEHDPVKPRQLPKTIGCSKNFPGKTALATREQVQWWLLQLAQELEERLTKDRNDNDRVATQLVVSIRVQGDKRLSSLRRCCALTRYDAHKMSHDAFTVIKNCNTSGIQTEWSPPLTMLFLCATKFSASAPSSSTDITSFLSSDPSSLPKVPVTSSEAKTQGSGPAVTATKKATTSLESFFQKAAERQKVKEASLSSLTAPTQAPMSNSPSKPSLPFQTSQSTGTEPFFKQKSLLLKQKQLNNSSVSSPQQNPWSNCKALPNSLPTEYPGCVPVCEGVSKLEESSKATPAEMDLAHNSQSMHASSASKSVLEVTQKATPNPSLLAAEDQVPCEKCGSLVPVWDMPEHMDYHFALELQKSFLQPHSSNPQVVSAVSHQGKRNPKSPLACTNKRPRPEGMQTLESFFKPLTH
#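 Fluorescent replication assay: 50 nM final substrate added after a 15 min room-temperature compound preincubation with 10 nM enzyme. Signal taken at 0 min and again at 10 min.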
# PI4K2A inh = qHTS for small molecular inhibitors of PI4K2A; Phosphatidylinositol 4-kinase type 2-alpha (Homo sapiens), Q9BTU6; purified PI4K2A, ADP-Glo luminescence, 1 h; hits give low values; activity change, negative = inhibition, % at 76.9 µM; 420,000 compounds, 0.13% hits; AID 1346378, 2018; in the data active means activity change below about -50%; inconclusive means mostly about -30% to -49%;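 further: -100% = wells without enzyme as full effect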
#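 PI4K2A activity was measured by ADP-Glo luminescence: enzyme (4 ug/mL stock) and phosphatidylinositol (1.2 mM stock) in Tris pH 7.5/MgCl2/EGTA/Triton X-100 buffer were reacted with ATP (300 microM stock) for one hour at ambient temperature.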
# POLK inh = qHTS for Inhibitors of Polymerase Kappa | purified Pol kappa, fluorescent DNA synthesis assay, 10 min | Potency, µM (titrated, usually from 107 µM), without a hit: at the highest dose activity, negative = inhibition, hits mostly inhibitors | 400,000 compounds, 0.53% hits | AID 588579, 2011; further: potency means the concentration at half of the fitted maximal effect; on the % scale 0 is the no-effect control and ±100 the full control effect
#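 Enzyme at 10 nM met test compounds for 15 min at room temperature. Substrate addition (50 nM final) began the reaction, which was monitored by fluorescence at 0 and 10 min.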
# Pol iota inh = qHTS for Inhibitors of Polymerase Iota; DNA polymerase iota (Homo sapiens), Q9UNA4; 390,000 compounds, 1% hits; Pol iota fluorescent replication assay, 10 min; AID 588590, 2011; Potency, µM (titrated, usually from 115 µM), for inactives: top-dose activity, negative = inhibition, usual class: inhibitors; further: potency means the concentration at half of the fitted maximal effect
#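 Pol iota at 10 nM preincubated 15 min with compounds at room temperature; reaction started with fluorescent substrate, 50 nM final. Fluorescence read kinetically at 0 and 10 min; buffer-only wells as negative control.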
# Pol beta inh = qHTS Assay for Inhibitors of DNA Polymerase Beta | 340,000 compounds, 1.3% hits | Pol beta primer extension/strand displacement, fluorescence kinetic | Potency, µM (highest dose often 114 µM), without a hit: at the highest dose activity change, negative = inhibition, hits mostly inhibitors; further: potency means the concentration at half of the fitted maximal effect; on the % scale 0 is the no-effect control and ±100 the full control effect
#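 Reaction started by 50 nM substrate onto compound-treated Pol beta (10 nM, 15 min preincubation, room temperature); plates read at 0 min and 10 min. Normalized concentration-effect data fitted by four-parameter Hill equation.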
# PI5P4Ka inh = qHTS for Inhibitors of phosphatidylinositol 5-phosphate 4-kinase (PI5P4K). Phosphatidylinositol 5-phosphate 4-kinase type-2 alpha (Homo sapiens), P48426. PI5P4Kalpha enzyme, ADP-Glo luminescence, 60 min; hits give low values. max response, %. 330,000 compounds, 1.2% hits. AID 652105, 2013; active means max response of -50% or lower; inconclusive means between -30% and -50%; inactive means -30% or higher; further: value at the top dose of about 77 µM; on the % scale 0 is the no-effect control and ±100 the full control effect
#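 Reactions run in 0.038 M HEPES pH 7.4, 0.28 mM EGTA, 0.1% CHAPS and 5% DMSO, with PI5P4Kalpha, substrate, compound and 5 microM ATP final, one hour at room temperature. Readout is ADP-Glo luminescence.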
# Numbers without * were called inactive; ? = inconclusive; . = not tested or not shown; ! = a repeat was not active; [ ] = remark or other dose. In the library only some 2.8% were active in any assay of this set; here they are far more common. Unless noted, the call rests on the fitted dose curve; in most records, active means well fitted inhibition curve with a large enough effect; inconclusive means small, poorly fitted or top-dose-only effect, or another doubt; inactive means no such curve, though single readings can be large or run the other way.
SMILES,POLH inh,PI4K2A inh,POLK inh,Pol iota inh,Pol beta inh,PI5P4Ka inh
CC(C)(C)OC(=O)[C@H](Cc1ccccc1)NCC(=O)OCc1ccc(C(=O)NCc2ccccc2)cc1,.,7,.,.,.,.
CC(=O)N1CCc2cc(S(=O)(=O)NC(Cc3ccccc3)C(=O)Nc3cc(C)ccc3C)ccc21 (stereo not drawn),-2%,0,-17%,3%,?,.
O=C(/C=C/c1cccc([N+](=O)[O-])c1)c1ccc([N+](=O)[O-])o1,?,-9,4%,?,.,?
O=C(/C=C1\NC2(CCCC2)Cc2ccccc21)C(=O)N/N=C/c1ccc(O)c(O)c1,11µM*,-5,-39%,?,2µM*,?
O=C(c1ccccc1O)N1CCOCC1,-9%,5,-2%,20%,67%,2
CC(=O)C1=C(O)C(=Cc2ccccc2)OC1=O,-5%,1,.,.,.,-25
Cc1ccc(S(=O)(=O)N2CCN(C(=O)/C=C/c3ccco3)CC2)cc1,79µM*,0,-30%,47%,20µM*,-3
O=C1NC(=O)/C(=C/c2ccc(-c3ccc(F)cc3O)o2)S1,.,-1,?,.,.,.
CC1(C)C(=O)N(CC(=O)Nc2ccc(Cl)cc2)c2ccccc21,-21%,6,-10%[60.1 µM],14%,-26%,.
CC1(C(=O)O)Sc2[nH]c(=O)sc2C2c3ccccc3OC(=O)C21 (stereo not drawn),10%,-2,-15%,-2%,-10%,-91*
NC[C@@H](O)c1ccc(O)c(O)c1,.,.,12µM*,.,.,.
O=C(N/N=C\C=C\c1ccco1)c1cc(-c2ccc3ccccc3c2)n[nH]1,50µM*,?,79µM*,32µM*,16µM*,-68*
Cc1ccc(-c2ccc(C3C(C#N)=C(N)Oc4n[nH]c(C)c43)o2)cc1 (stereo not drawn),-11%,-4,-18%,?,-20%,.
CCOC(=O)c1scc(-c2ccc(C)cc2)c1S(=O)(=O)Nc1cccc(CC)c1,-8%,1,5%,-26%,19%,.
Cc1[nH]nc2c1C(c1ccc(-c3ccccc3C#N)o1)C(C#N)=C(N)O2 (stereo not drawn),4%,9,4%,10%,56µM*,.
COCCN1C(=O)N[C@@H](c2cccc(C(F)(F)F)c2)C(C(=O)OC)=C1C,-12%,-3,-13%,13%,.,-4
O=C(O)c1cccc(Nc2cc(Cl)c3nonc3c2[N+](=O)[O-])c1,-35%,?,-8%,3.5µM*,1%,-26
Cc1[nH]nc2c1C1(C(=O)Nc3ccc([N+](=O)[O-])cc31)C(C#N)=C(N)O2 (stereo not drawn),-4%,-6,-10%,2%,-1%,-56*
COc1ccc(C(=O)COC(=O)/C=C/c2ccco2)cc1F,?,-6,?,35µM*,.,-28
C/C=C\C=C/C(=O)Nc1cccc(C2=NOC3(C2)C[C@@H](C(N)=O)N(C(=O)c2ccc(Cl)cc2)C3)c1 (stereo partly drawn),-9%,0,-2%,4%,-10%,-66*
Cc1ccc(-c2nc(N/N=C/c3ccncc3)c3ccccc3n2)cc1,45µM*,-19,-17%,?,?,.
CC1=CN2C(=N)/C(=C/c3ccco3)C(=O)N=C2S1,?,-10,-21%,-19%,?,?
CCC/C=C1/CCCOC(C(=O)NCc2ccccn2)(C(F)(F)F)C1 (stereo not drawn),-2%,0,4%,89µM*!,.,0
Cc1cc(-c2cc(-c3ccc(Cl)cc3)nc(N)c2C#N)co1,?,4,-15%,?,?,-69*
O=C(c1cccc(C(F)(F)F)c1)N1CC[C@H]2[C@H](CCCN2Cc2ccc(F)cc2)C1,.,-2,.,.,.,.
SMILES,POLH inh,PI4K2A inh,POLK inh,Pol iota inh,Pol beta inh,PI5P4Ka inh
Cc1ccc(-c2csc(/C(C#N)=C(\O)CCl)n2)cc1,45µM*,-6,-18%,?,?,?
CCOc1ccc(CNC(=O)CCC(=O)N2CC3CCCN3c3ccccc32)cc1 (stereo not drawn),-4%,-7,-26%,15%,2%,.
Cc1cnc(NC(=O)CSc2nnc(Cc3ccccc3)o2)s1,-10%,3,-7%,71µM*,-1%,.
Oc1ccc(/C=N/Nc2ncnc3nc[nH]c23)cc1,?,-52*,-11%,15%,?,-66*
CC(=O)OCC(=O)[C@@]12N=C(C)O[C@@H]1C[C@H]1[C@@H]3CCC4=CC(=O)C=C[C@]4(C)[C@H]3[C@@H](O)C[C@@]12C,.,4,.,.,.,.
COc1cc(OC)c(NC(=O)CCCn2nc(C)c3sc4ccccc4c3c2=O)cc1Cl,-18%,-1,?,?,16µM*,.
CCc1ccc(C2/C=C\CNC(c3ccccc3)C(=O)N2Cc2ccc(C)cc2)cc1 (stereo not drawn),.,.,2%,5%,.,.
Brc1ccc(CNCCCSc2nnnn2-c2ccccc2)cc1,.,3,5%,-23%,-1%,.
Cc1cccc(OCc2nnc(SC(C)C(=O)O)n2-c2ccccc2)c1 (stereo not drawn),-3%,-1,-13%,-11%,2%,-53*
CC(C)(C)c1ccc(S(=O)(=O)/N=C2\C=C(NS(=O)(=O)c3ccccc3)C(=O)c3ccccc32)cc1,79µM*,-19,-12%,?,?,?
CCOC(=O)c1c(N2C(=O)Nc3ccccc3N2O)n[nH]c1-c1cccc(Cl)c1,-10%,0,-6%,48%,17%,-66*
CN(C)S(=O)(=O)N1CCC(Oc2cccc(C(=O)N3CCCCCCC3)c2)CC1,-10%,-7,-10%,89µM*,0%,0
O=C(O)COc1cccc2c1CCC=C2CCO/N=C(\c1ccccc1)c1cccnc1,.,.,14%[60.1 µM],.,.,.
O=S(=O)(c1ccc(N=C2NN=C(c3cc(F)ccc3F)CS2)cc1)N1CCOCC1,-18%,-8,1%,-1%,2%,-51*
Cc1nnc(N/N=C\c2ccc(-c3ccccc3[N+](=O)[O-])o2)n1N,-10%,?,-18%,4µM*,3%,-3
O=C(NNc1c2ccccc2nc2ccccc12)c1ccc(O)cc1,-6%,-2,-10%[60.1 µM],-6%,79µM*,-28
CCc1ccc2c(O)c3c(cc2c1C(=O)OC)C(=O)c1c(O)ccc(O)c1C3=O,.,.,7.9µM*,.,.,.
CCC1CN(C(=O)N2CCC(C(=O)N(C)Cc3ccccc3)CC2)c2ccccc2O1 (stereo not drawn),-21%,-4,1%,25%,5%,.
O=[N+]([O-])c1ccc(O)c(-c2nn[nH]n2)c1,-11%,-24,-9%,?,0%,-54*
COCc1nnc(NC(=O)COc2ccc3c(c2)OCO3)s1,-9%,0,-9%,40%,23%,-4
CO[C@@H]1[C@@H](O[C@@H]2O[C@H](C)[C@@H](O[C@H]3C[C@@](C)(O)[C@@H](O)[C@H](C)O3)[C@H](N(C)C)[C@H]2O)[C@@H](CC=O)C[C@@H](C)[C@@H](O[C@@H]2CC[C@H](N(C)C)[C@@H](C)O2)/C=C/C=C/C[C@@H](C)OC(=O)C[C@H]1OC(C)=O,.,-2,.,.,.,.
O=C(NCc1ccccc1F)C1C2C=CC3(CN(Cc4ccccc4)C(=O)C13)O2 (stereo not drawn),.,-1,.,.,.,.
